Data on 18 molecules can be found in PubChem BioAssay (NCATS).

The nature of assay [1]: qHTS assay for measurement of the activity of small molecule inhibitors on Zika virus induced Caspase-3 activity in human iPSC derived neural progenitor cells (hNPCs) (AID 1224857). Note: nearly all actives have a fitted effect of over 65% in size. The essentials:
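Caspase-3/7 induction by a 6-hour ZIKV infection was quantified with a luminescent Caspase-Glo 3/7 reagent incubated 30 minutes at room temperature. Compounds were preincubated with hNPCs for 1 hour; inhibition was calculated against uninfected and infected control wells.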
In general terms: qHTS replaces the single test concentration by a dilution series.

Assay [2] in a line: qHTS assay for measurement of the activity of small molecule inhibitors on Zika virus induced Caspase-3 activity in human astrocytoma cells (AID 1224859). The gist of the method: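 In SNB-19 cells plated at 250 cells/well and grown 16-20 h, compounds were applied 1 h before ZIKV (2 FFU/cell). Six hours later caspase-3/7 luminescence was recorded.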
Assay [3] can be described thus: qHTS Screen of the MIPE 4.0 Collection Against Ewings Sarcoma (RDES) (AID 1259252). Note: nearly all actives have a fitted effect of over 35% in size. The gist of the method:
(§1)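 Compound titrations go onto adherent log-phase cells 4 h after seeding, incubate 48 h at 37C, then CellTiter-Glo luminescence reports viability relative to DMSO and cell-free controls.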

Assay [4] is described as follows: qHTS Screen of the MIPE 4.0 Collection Against Ewings Sarcoma (TC71) (AID 1259253). Note: nearly all actives have a fitted effect of over 40% in size. The essentials: as §1
Assay [5] in a line: qHTS Screen of the MIPE 4.0 Collection Against Ewings Sarcoma (EW8) (AID 1259255). Note: nearly all actives have a fitted effect of over 35% in size. The essentials:
as §1

Assay [6] can be described thus: qHTS Screen of the MIPE 4.0 Collection Against Ewings Sarcoma (TC32) (AID 1259256). Note: nearly all actives have a fitted effect of over 45% in size. The gist of the method:
as §1

Assay [7] is described as follows: Identifying Small Molecule Inhibitors of Pancreatic Cancer Stem Cells (SN12C, Adherent) (AID 1259358).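 Note: cell survival measured after 48 h of compound exposure.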 The gist of the method:
(§2)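 Viability is scored by CellTiter-Glo luminescence 48 h after dosing, expressed as percent activity against vehicle and no-cell references. Spheroid formats rely on cells cultured 14 days in stem cell media beforehand.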

Assay [8] can be described thus: Identifying Small Molecule Inhibitors of Pancreatic Cancer Stem Cells (A2780, Spheroid) (AID 1259357).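 Note: spheroids pre-formed over 14 days in stem cell medium on hydrogel; compound exposure lasted 48 h before the ATP luminescence read.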 The note with it: Potency: A2780 spheroid viability. The gist of the method:
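Endpoint: ATP-based luminescence, 48 h drug exposure. Bortezomib at 9.2 uM final as full-kill control; DMSO vehicle as negative control; activity normalized between vehicle and cell-free wells.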

Assay [9] in a line: Identifying Small Molecule Inhibitors of Pancreatic Cancer Stem Cells (Panc1, Spheroid) (AID 1259359).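 Note: compound exposure lasted 48 h before reading.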 The essentials:
as §2

Inconclusive results are not listed. Calls of active or inactive are those of the source. Calls come from the whole dose curve; as a rule, active = well fitted curve in the direction sought with a large enough effect; inconclusive = small, poorly fitted or top-dose-only effect, or another doubt; inactive = no such curve, though single readings can be large; an effect the other way counts as inactive or inconclusive.
Potency is the fitted concentration of half-maximal effect.

On to `OCCCNc1cc(-c2ccnc(Nc3cccc(Cl)c3)n2)ccn1`, for which the Potency result in [1] and in assay [2] was “inactive” in each case. The Potency in [3] was 166 nM (active); in assay [4] it was 118 nM (active); in [5], 148 nM (active); in assay [6], 166 nM (active).
As to `CC[C@@]1(O)C(=O)OCc2c1cc1n(c2=O)Cc2cc3cc(O)ccc3nc2-1`, the Potency result in assay [1] and in assay [2] was “inactive” throughout. Also, the Potency was 13.2 nM (active) in assay [3], 11.8 nM (active) in assay [4], 13.2 nM (active) in assay [5] and 3.3 nM (active) in [6].
`Nc1ccccc1NC(=O)c1ccc(CNc2nccc(-c3cccnc3)n2)cc1`: the Potency entry in assay [1] and in assay [2] was “inactive” in each case. The Potency is 1320 nM (active) in [3], 1050 nM (active) in assay [4], 1050 nM (active) in assay [5] and 935 nM (active) in assay [6].
`CNC(=O)c1ccc(N2C(=S)N(c3cnc(C#N)c(C(F)(F)F)c3)C(=O)C23CCC3)cc1F`: the Potency result in assay [1] and in assay [2] was “inactive” in each case. For the same molecule, the Potency in [3] was 1180 nM (active); in [4], 2960 nM (active); in [5] it was 8330 nM (active); in [6], 8330 nM (active).
As for `CNC(=O)c1c(F)cccc1Nc1nc(Nc2cc3c(cc2OC)CCN3C(=O)CN(C)C)nc2[nH]ccc12`, the Potency result in [1] and in assay [2] was “inactive” each time. The Potency is 20900 nM (active) in [3], 20900 nM (active) in assay [4], 7430 nM (active) in assay [5] and 1320 nM (active) in assay [6].
For the molecule `C=CC(=O)Nc1cccc(Oc2nc(Nc3ccc(N4CCN(C)CC4)cc3)ncc2Cl)c1`, the Potency entry in [1] and in assay [2] was “inactive” throughout. Further, the Potency in assay [3] was 2350 nM (active); in [4], 14800 nM (active); in [5] it was 2640 nM (active); in assay [6], 2640 nM (active).
As for `C[C@]12CC[C@H](O)CC1=CCC1C2CC[C@]2(C)C(n3cnc4ccccc43)=CCC12` (stereo not given in full), the Potency entry in assay [1], in assay [2], in assay [3], in assay [4], in assay [5] and in assay [6] was “inactive” in each case.
With `Cn1c(=O)n(-c2ccc(C(C)(C)C#N)cc2)c2c3cc(-c4cnc5ccccc5c4)ccc3ncc21`, the Potency result in assay [1] and in assay [2] was “inactive” each time. The Potency in [3] was 46.9 nM (active); in assay [4] it was 59 nM (active); in [5] it was 29.6 nM (active); in [6] it was 33.2 nM (active); in assay [7] it was 74.3 nM (active).
In the case of `COc1cc(=C2C=c3ccccc3=N2)[nH]c1=Cc1[nH]c(C)cc1C`, the Potency entry in assay [1] and in assay [2] was “inactive” each time. Besides, the Potency in assay [3] is 1870 nM (active); in assay [4], 469 nM (active); in [5] it was 2350 nM (active); in [6], 1180 nM (active); in [8], 20900 nM (active); in assay [9], 1480 nM (active).
As for `COCCn1c2c([n+](Cc3cnccn3)c1C)C(=O)c1ccccc1C2=O`, the Potency in assay [1] is 418 nM (active); in assay [2] it was 1320 nM (active); in [3] it was 2.1 nM (active); in [4], 16.6 nM (active); in [5] it was 4.7 nM (active); in assay [6], 5.3 nM (active). Moreover, the results for the Potency in assay [8] and in [7] were 13.2 nM (active) and 26.4 nM (active), respectively. Moreover, the Potency result in assay [9] is “inactive”.
As to `Cc1cnc(-c2cnc(NCCNc3ccc(C#N)cn3)nc2-c2ccc(Cl)cc2Cl)[nH]1`, the Potency result in assay [1], in [2], in assay [8] and in assay [7] was “inactive” throughout. For the same molecule, the Potency in [3] was 8330 nM (active); in [4] it was 11800 nM (active); in assay [5], 16600 nM (active); in assay [6] it was 11800 nM (active).
Turning to `COC(=O)[C@]12CCC(C)(C)C[C@@H]1[C@@H]1C(=O)C=C3[C@@]4(C)C=C(C#N)C(=O)C(C)(C)[C@@H]4CC[C@@]3(C)[C@]1(C)CC2`, the Potency entry in assay [1] and in assay [2] was “inactive” each time. For the same molecule, the Potency in [3] is 372 nM (active); in [4], 264 nM (active); in assay [5] it was 296 nM (active); in assay [6], 118 nM (active); in assay [8], 1320 nM (active); in assay [7] it was 2640 nM (active). Further, the Potency in assay [9] is 1180 nM (active).
For `Cc1nc2cnc3ccc(C#Cc4cccnc4)cc3c2n1-c1ccc(C(C)(C)C#N)cc1`, the Potency entry in [1] and in assay [2] was “inactive” each time. Besides, the Potency in [3] was 132 nM (active); in [4], 132 nM (active); in assay [5] it was 118 nM (active); in [6], 105 nM (active); in assay [8] it was 1870 nM (active); in [7] it was 1180 nM (active). For the same molecule, in assay [9], the Potency is 18700 nM (active).
On to `CS(=O)(=O)N1CCN(Cc2cc3nc(-c4cccc5[nH]ncc45)nc(N4CCOCC4)c3s2)CC1`, for which the Potency result in assay [1] and in assay [2] was “inactive” in each case. The Potency in [3] was 1180 nM (active); in [4] it was 5900 nM (active); in assay [5], 1660 nM (active); in assay [6], 418 nM (active); in [7], 296 nM (active).
Take `C=CC(=O)Nc1cc2c(Nc3ccc(F)c(Cl)c3)ncnc2cc1C#CC(C)(C)N1CCN(C)CC1`: the Potency entry in [1] and in assay [2] was “inactive” each time. The Potency in assay [3] is 1870 nM (active); in assay [4], 2640 nM (active); in [5], 2350 nM (active); in assay [6] it was 1320 nM (active); in assay [8] it was 16600 nM (active); in [7], 13200 nM (active). Further, in assay [9], the Potency is 5260 nM (active).
Take `COc1cc2ncn(-c3cc(OCc4ccccc4C(F)(F)F)c(C(N)=O)s3)c2cc1OC`: the Potency result in assay [1] and in assay [2] was “inactive” in each case. The Potency is 4180 nM (active) in assay [3]; 1480 nM (active) in [4]; 1320 nM (active) in assay [5]; 1320 nM (active) in assay [6]; 1050 nM (active) in assay [7].
As to `C[C@@H]1CN(CC(=O)Nc2ccc3c(c2)Cc2cccc(-c4cc(=O)cc(N5CCOCC5)o4)c2S3)C[C@H](C)O1`, the Potency result in assay [1], in assay [2] and in assay [7] was “inactive” each time. The Potency in assay [3] is 23500 nM (active); in assay [4], 20900 nM (active); in assay [5], 23500 nM (active); in [6], 18700 nM (active).
Regarding `CC[C@@H]1C(=O)N(C)c2cnc(Nc3ccc(C(=O)NC4CCN(C)CC4)cc3OC)nc2N1C1CCCC1`, the Potency result in [1], in assay [2] and in assay [8] was “inactive” in each case. Also, the Potency in assay [3] was 66.2 nM (active); in assay [4], 74.3 nM (active); in assay [5] it was 37.2 nM (active); in [6], 46.9 nM (active); in assay [9], 8.3 nM (active).
